The values below come from PubChem BioAssay (NCI).

Holding throughout (experiment): NCI-60 one-dose screen, 48 h (100 = growth as untreated, 0 = no growth, -100 = all killed)
Settings in all cases: 10 µM unless noted

For assay [1], the system named is SK-MEL-2 melanoma.
The subject of assay [2] is EKVX NSCLC.
Assay [3] has as its system SN12C renal.
Assay [4] has as its system UO-31 renal.
Assay [5] deals with TK-10 renal.
In assay [6] the test system is ACHN renal.
Assay [7] concerns CAKI-1 renal.
For assay [8], the system named is A498 renal.
Assay [9] deals with CCRF-CEM leukemia.
Assay [10] deals with MOLT-4 leukemia.

Compounds without any hit were thinned out: in the full panel of roughly 83,000, 20% have a hit.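 Activity criterion: percent growth below 10, measured after cells in 96-well plates were exposed to a single compound concentration for 48 hours.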 Values without a mark were called inactive. The source made the active and inactive calls.

For the compound `Cc1cc2nc3c4cc(O)ccc4n(CCN(C)C)c3nc2cc1C`, the growth in [1] was -42.9% (active); in assay [2], 2.33% (active); in [3], 3.51% (active); in [4], -37.5% (active); in assay [5] it was 5.14% (active); in [6] it was -33.7% (active). The growth is -39% (active) in [7], 9.28% (active) in [8], 9.31% (active) in assay [9] and 1.9% (active) in assay [10].

Consider `CC1(C)[C@@H](O)CC[C@]2(C)[C@H]3CC[C@@H]4[C@H]5[C@H](C(=O)/C=C/c6ccc(C(F)(F)F)cc6)CC[C@]5(CO)CC[C@@]4(C)[C@]3(C)CC[C@@H]12`, for which the growth in assay [1] is 83.7%; in assay [2], 71.2%; in [3], 58.8%; in assay [4], 46.7%; in assay [5] it was 105%; in [6] it was 25.9%. The growth in assay [7] was 47.4%; in [8], -1.48% (active); in assay [9] it was 28.4%; in assay [10], 14%.

Regarding `COc1ccc(C2c3ccccc3NC(=O)N2C2CCN(C)CC2)c(OC)c1` (stereo not given), the growth in [1] is 108%; in assay [2], 87%; in [3], 95.6%; in [4] it was 89.7%; in [5], 98.1%; in assay [6] it was 103%. The growth is 102% in assay [7], 102% in assay [8], 106% in [9] and 99.5% in assay [10].

Take `N#CC1=C(N)Oc2c(c(N)nn2-c2ccccc2)C1c1ccc(Cl)cc1` (stereo not given): the growth in [1] is 103%; in assay [2], 90.7%; in [3] it was 97.8%; in assay [4] it was 61.2%; in assay [5] it was 152%; in [6], 93.1%. Also, the growth in assay [7] was 86.8%; in assay [8] it was 97.8%; in assay [9], 101%; in [10], 98.8%.

Turning to `COc1cccc(-c2nn(-c3ccccc3)cc2-c2ccnc(NCCCNS(=O)(=O)c3cccc(F)c3)c2)c1`, the growth in assay [1] is 4% (active); in [2], 45.1%; in assay [3], 32.3%; in [4] it was 9.64% (active); in [5] it was 36.9%; in assay [6], 19.4%. The growth was 32.4% in assay [7], 30.4% in [8], 11.4% in assay [9] and -3.37% (active) in [10].

For the compound `O=C1CNCCN1`, the growth in assay [1] was 106%; in [2], 101%; in assay [3], 97.8%; in [4], 91.7%; in assay [5], 100%; in [6], 106%. Besides, the growth in assay [7] was 93.1%; in assay [8] it was 98%; in [9], 99.7%; in assay [10], 94%.

On to `O=Cc1nc2ccccc2[nH]1`, for which the growth is 101% in assay [1]; 94.5% in [2]; 101% in assay [3]; 75.9% in assay [4]; 97% in assay [5]; 106% in assay [6]. The growth in assay [7] was 93.2%; in assay [8], 105%; in [9] it was 99.8%; in assay [10], 95.4%.

As to `c1ccc2[nH]c(-c3ccc(Nc4nc(N5CCCCC5)nc(N5CCOCC5)n4)cc3)nc2c1`, the growth in assay [1] is -20.6% (active); in assay [2] it was 27.7%; in assay [3] it was 52.4%; in assay [4] it was -37.8% (active); in assay [5], 58.8%; in assay [6], 22.9%. Further, the growth in assay [7] is -46.9% (active); in assay [8] it was -28.6% (active); in assay [9], 8.74% (active); in assay [10] it was 13.7%.

For `C#CCC(C)(O)/C=C/C1=C(C)CCCC1(C)C` (stereo not given), the growth in assay [1] is 97.4%; in [2], 95.8%; in [3] it was 99.2%; in assay [4], 91.3%; in assay [5], 96.7%; in assay [6], 97.3%. The growth in assay [7] is 92.4%; in assay [8], 91.3%; in assay [9], 101%; in assay [10], 101%.

`CC1=NN(c2ccc(S(=O)(=O)O)cc2Cl)C(=O)C1`: the growth in assay [1] was 112%; in assay [2], 101%; in assay [3], 100%; in [4], 89.2%; in assay [5], 101%; in assay [6] it was 105%. In addition, the growth in [7] is 85.1%; in assay [8], 102%; in [9], 99.1%; in [10], 123%.

For the compound `CC1(C)NC2=C(C(Nc3cccnc3)N1)C(c1ccc([N+](=O)[O-])cc1)C(C(=O)c1ccc(N=[N+]=[N-])cc1)O2` (stereo not given), the growth was 107% in [1]; 99.8% in assay [2]; 101% in [3]; 88.3% in assay [4]; 97.1% in assay [5]; 102% in assay [6]. Besides, the growth was 102% in [7], 108% in [8], 98.8% in assay [9] and 102% in assay [10].

Regarding `CC1(C)C=CC[C@]2(C)[C@H]3CC[C@@H]4[C@H]5[C@H](C(=O)/C=C/c6cccnc6)CC[C@]5(CO)CC[C@@]4(C)[C@]3(C)CC[C@@H]12`, the growth in assay [1] is -66.1% (active); in assay [2], -36.7% (active); in assay [3], -40% (active); in assay [4], -100% (active); in assay [5] it was -90.7% (active); in assay [6], -100% (active). Besides, the growth in assay [7] was -75.5% (active); in [8], -78.8% (active); in assay [9], -2.65% (active); in assay [10], -30.6% (active).

For `O=C1CCN2C(=O)Nc3ccccc3C2C1` (stereo not given), the growth in [1] is 110%; in assay [2], 99.8%; in assay [3], 94.2%; in [4] it was 94.1%; in [5], 104%; in assay [6] it was 106%. Besides, the growth in assay [7] was 89.6%; in assay [8] it was 120%; in [9], 106%; in assay [10] it was 97.8%.
